Results taken from PubChem BioAssay AID1851 (National Center for Advancing Translational Sciences (NCATS), 2009).
The campaign covered roughly 16,000 compounds. About 2,600 (16%) were called active. Another 20% or so got no clear call; they are omitted. A selection follows. Unmarked numbers belong to inactive results. The call rests on the fitted dose curve; in most records, active means well fitted curve in the direction sought with a large enough effect; inconclusive means small, poorly fitted or top-dose-only effect, or effect the other way; inactive means no such curve, though single readings can be large or run the other way.

The compounds below were run against Cytochrome P450 2D6 (Homo sapiens) (UniProt P10635) (assay: Cytochrome panel assay with activity outcomes). Conditions: recombinant CYP, pro-luciferin dealkylation, luminescence, p450-cyp2d6; series mostly up to 57.1 µM; activity, negative = inhibition: at the top concentration.
Cytochrome P450 2D6 (Homo sapiens), sequence (P10635 whole entry, looked up): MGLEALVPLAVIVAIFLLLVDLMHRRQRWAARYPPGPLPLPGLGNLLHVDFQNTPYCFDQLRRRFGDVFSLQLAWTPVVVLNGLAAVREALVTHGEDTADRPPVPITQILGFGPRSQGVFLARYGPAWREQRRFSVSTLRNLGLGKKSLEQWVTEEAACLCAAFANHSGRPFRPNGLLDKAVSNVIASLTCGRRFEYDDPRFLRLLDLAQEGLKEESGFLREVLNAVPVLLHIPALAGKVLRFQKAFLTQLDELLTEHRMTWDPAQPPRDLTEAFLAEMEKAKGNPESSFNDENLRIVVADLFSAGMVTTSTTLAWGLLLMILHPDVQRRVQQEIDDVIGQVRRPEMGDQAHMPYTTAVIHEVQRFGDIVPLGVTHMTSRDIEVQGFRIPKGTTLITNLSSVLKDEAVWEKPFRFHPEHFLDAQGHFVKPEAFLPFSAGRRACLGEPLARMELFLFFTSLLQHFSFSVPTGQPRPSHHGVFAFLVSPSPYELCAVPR
On the % scale 0 is the no-effect control and ±100 the full control effect.

| Structure (SMILES) | activity, negative = inhibition | AC50 |
| --- | --- | --- |
| Cc1ccc(/C(O)=C2/C(=O)C(=O)N(CCCn3ccnc3)C2c2ccccn2)cc1 (stereo not drawn) | -9.78% |  |
| O=C1[C@H]2[C@H]3[C@H](O)[C@H](O)C/C(=N/OC[C@@H](O)COCc4ccco4)[C@H]3CC[C@@H]2C(=O)N1C[C@@H]1CCCO1 | 14.8% [at 11.4 µM] |  |
| C/C=C\C1=C(CO)C(=O)C2O[C@]2(CC=C(C)C)C1=O (stereo partly drawn) | 0.497% [at 11.4 µM] |  |
| COc1cc2c(cc1C(F)(F)F)N(C(=O)Nc1cc(F)cc(-c3cccnc3)c1)CC2 | -4.26% |  |
| O=C(CC1CCCCC1)N1CCC(c2nc(-c3ccc(S(=O)(=O)N4CCCC4)cc3)no2)CC1 | -17% |  |
| CCNc1ncc2ncc(=O)n(C3CC3)c2n1 | -4.43% |  |
| Cc1ccc(CONC(=O)/N=C/N(C)C)cc1 | -0.0637% |  |
| CCOc1ccc(-c2nnc3n2N=C(c2ccc(OC)cc2)CS3)cc1 | 3.29% |  |
| Cn1cc(-c2nc3cncnc3n(Cc3ccc(F)cc3)c2=O)c2ccccc21 | 11.3% |  |
| COc1cc(-c2nnc(SCC(=O)Nc3ccc4c(c3)OCCO4)o2)cc(OC)c1OC | -14.4% |  |
| Cc1c(NC(=O)/C=C/c2cn(-c3ccccc3)nc2-c2ccc(F)cc2)c(=O)n(-c2ccccc2)n1C | -0.729% |  |
| CCC/C=C(\CCC)C(NC(=O)c1ccc(-c2ccccc2)cc1)c1ccc(C(=O)OC)cc1 (stereo not drawn) | 2.92% |  |
| N=C(N)SCCc1ccncc1 | -9.64% [at 11.4 µM] |  |
| O=C(C1CCN(S(=O)(=O)N2CCOCC2)CC1)N1CCN(c2ccccc2)CC1 | 7.34% |  |
| CO[C@@H]1COC(=O)[C@H](C)NC(=O)[C@@H](C)COC(=O)CCC[C@H]1C | 8.56% [at 11.4 µM] |  |
| Cc1cccc(C)c1NC(=O)COc1cccc(/C=N/NC(=O)C(=O)NCc2ccccc2)c1 | 3.74% |  |
| COc1ccc(NC(=O)N2CC[C@@]3(CCCN(C(=O)c4cccc(F)c4)C3)C2)cc1 | 6.12% |  |
| CNC(=O)[C@H]1O[C@H](n2cnc3c(NCc4cccc(I)c4)ncnc32)[C@@H](O)[C@@H]1O | -3.89% |  |
| COC(=O)N1CCC2(CC1)CN(c1ccc(-c3ccccc3)cc1)C2 | -10.2% |  |
| O=[N+]([O-])c1ccc2nc(-c3ccccc3)n(OCc3ccc(Cl)cc3)c2c1 |  | 6.31 µM (active) |
| COCCn1c(=O)c(-c2ccccc2)nc2cnc(Nc3ccccc3)nc21 | 0.836% |  |
| CCCCn1nc2cc(C(=O)NCC3CC3)ccc2c1OCC | -8.25% |  |
| COc1ccc(N(C)C(=O)c2ccc3nc(-c4ccccc4)c(-c4ccccc4)nc3c2)cc1 | -20% |  |
| CCOc1ccc(/C(O)=C2/C(=O)C(=O)N(CCOCCO)C2c2cccnc2)cc1 (stereo not drawn) | 0.201% |  |

| Structure (SMILES) | activity, negative = inhibition | AC50 |
| --- | --- | --- |
| COc1ccc(Nc2ncc(C(=O)N3CCN(Cc4ccccc4)CC3)c3ccccc23)cc1 | -6.13% |  |
| CCOC(=O)CCCc1c[nH]c2ccccc12 |  | 17.8 µM (active) |
| C=C1CCO[C@@]2([C@H](O)[C@@](C)(O)CO)NC(=O)[C@]1(O)NC2=O | 9.37% [at 11.4 µM] |  |
| COCCCCC(=NOCCN)c1ccc(C(F)(F)F)cc1 |  | 3.98 µM (active) |
| COCCNC(=O)Cn1cnc2ccc(S(=O)(=O)N3CCC(C)CC3)cc2c1=O | 30.8% |  |
| O=C(c1ccncc1)N1CCC2(CC1)CN(C(c1ccccc1)c1ccccc1)C2 |  | 0.0251 µM (active) |
| Clc1cc2c(c(CSC3=NCN(CC4CC4)CN3)c1)OCOC2 |  | 0.2 µM (active) |
| c1ccc(CNc2ccnc(-c3ccoc3)n2)cc1 |  | 20 µM (active) |
| O=S(=O)(c1ccccc1)N1CCC2(CCCN(Cc3ccncc3)C2)CC1 |  | 1 µM (active) |
| CCCn1cnc2c1c(=O)n(CCCCC(C)=O)c(=O)n2C | 5.76% |  |
| COc1ccccc1CC(=O)O/N=C(\N)Cc1cccc2ccccc12 | -5.92% |  |
| CCOC(=O)CSc1n[nH]c(NC(=O)c2ccccc2)n1 | -2.06% |  |
| O=C(Cc1ccccc1)Nc1nc2ccc(Cl)cc2c2nc(-c3ccco3)nn12 |  | 10 µM (active) |
| Cn1c(-c2ccc3c(c2)OCO3)cnc1NCc1ccccc1 |  | 0.794 µM (active) |
| O=[N+]([O-])c1ccc(CSCc2ccc(Cl)cc2)cc1 | -20.5% [at 11.4 µM] |  |
| COc1ccc(NC(=O)COc2ccc(CNCCCN3CCOCC3)cc2OC)cc1 | -25.3% |  |
| Nc1ccc(N=Nc2c(S(=O)(=O)O)cc3ccccc3c2S(=O)(=O)O)cc1 | 8.88% [at 11.4 µM] |  |
| NC(=O)Nn1c(CCC(=O)O)ccc1-c1ccc(F)cc1 | -2.11% |  |
| COc1ccc(CCN(C)CCC(=O)Nc2c(C)cc(C)cc2C)cc1OC | -65.7% |  |
| N#Cc1c(-n2ccnc2)cccc1-n1ccnc1 |  | 6.31 µM (active) |
| COCCNC(=O)CCCCCn1c(=S)[nH]c2ccccc2c1=O | -1.04% |  |
| CO[C@H]1COC(=O)[C@@H](C)COC(=O)[C@@H](COCc2ccccc2)NC(=O)C/C=C\[C@H]1C | 6.49% [at 11.4 µM] |  |
| O=C(O)c1cc(N=Cc2ccccc2O)cc(C(=O)O)c1 | 7.13% [at 11.4 µM] |  |
| COc1ccc(C[N+](C)(C)N)cc1OC | 0.726% [at 11.4 µM] |  |
